According to PubChem BioAssay (Tox21):
Inconclusive results are not listed. Activity calls are given as the source filed them. Calls follow the shape of the dose curve; as a rule, active = well fitted curve in the direction sought with a large enough effect in the repeat runs; inconclusive = weak or mixed curves; inactive = no such curve, though single readings can be large; an effect the other way counts as inactive or inconclusive.

Assays:
[1] = A CellTox Green Cytotoxicity Assay to monitor cytotoxicity in HEK293 cells - 40 hour (AID 1224871); also: nearly all actives have a fitted effect of over 45% in size
In short: (§1)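 Read-out: fluorescence of a cell-impermeant cyanine dye staining DNA of dead cells, proportional to cytotoxicity. HEK293, 600 cells/well with reagent, compound (23 nL DMSO) added after 5 h; reads at 0, 8, 16, 24, 32, 40 h.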

[2] = qHTS RealTime-Glo MT Cell Viability Assay in HEK293 cells - 16 hour (AID 1224872); also: nearly all actives have a fitted effect of over 50% in size; also: potency is read from the fitted curve at half-maximal effect; as to activity change, negative = cytotoxicity: top concentration of the series differs between compounds
In short: (§2)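 Luminescence generated by NanoLuc from substrate produced by living HEK293 cells served as the viability signal. Each value reflects the reading at its stated time point during continuous 40 h compound exposure at 37 C.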

[3] = qHTS RealTime-Glo MT Cell Viability Assay in HEK293 cells - 40 hour (AID 1224874); details: RealTime-Glo luminescence; max response: active compounds read low; also: nearly all actives have a fitted effect of over 50% in size; also: potency is read from the fitted curve at half-maximal effect
In short: (§3)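 Luminescence readout at each listed time point; HEK293, 600 cells/well, RealTime-Glo MT reagent added with cells; compounds pinned (23 nL in DMSO) after 5 h at 37 C; continuous culture at 37 C.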

[4] = A CellTox Green Cytotoxicity Assay to monitor cytotoxicity in HEK293 cells - 24 hour (AID 1224875); also: nearly all actives have a fitted effect of over 45% in size; also: potency is read from the fitted curve at half-maximal effect; as to activity change: series mostly up to about 77 µM
In short: as §1

[5] = A CellTox Green Cytotoxicity Assay to monitor cytotoxicity in HepG2 cells - 16 hour (AID 1224876); also: nearly all actives have a fitted effect of over 45% in size
In short: (§4)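 HepG2, 600 cells/well premixed w/ CellTox Green; 5 h settle, 37 C/5% CO2; pintool cpd add (DMSO); 37 C, 40 h; fluorescence read at 0, 8, 16, 24, 32, 40 h.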

[6] = qHTS RealTime-Glo MT Cell Viability Assay in HepG2 cells - 32 hour (AID 1224877); also: nearly all actives have a fitted effect of over 55% in size
In short: (§5)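 Tox21 10K library screened in qHTS format on HepG2 cells carrying RealTime-Glo reagents. Compounds were added after a 5 h preincubation, and the luminescent signal from continuous culture was measured repeatedly during 40 h treatment.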

[7] = A CellTox Green Cytotoxicity Assay to monitor cytotoxicity in HepG2 cells - 40 hour (AID 1224879); also: nearly all actives have a fitted effect of over 40% in size; also: potency is read from the fitted curve at half-maximal effect
In short: as §4

[8] = qHTS RealTime-Glo MT Cell Viability Assay in HEK293 cells - 0 hour (AID 1224880); also: top concentration of the series differs between compounds; nearly all actives have a fitted effect of over 45% in size
In short: as §3

[9] = A CellTox Green Cytotoxicity Assay to monitor cytotoxicity in HEK293 cells - 32 hour (AID 1224881); also: nearly all actives have a fitted effect of over 40% in size
In short: as §1

[10] = A CellTox Green Cytotoxicity Assay to monitor cytotoxicity in HepG2 cells - 0 hour (AID 1224882); also: nearly all actives have a fitted effect of over 35% in size
In short: as §4

[11] = A CellTox Green Cytotoxicity Assay to monitor cytotoxicity in HepG2 cells - 32 hour (AID 1224883); also: nearly all actives have a fitted effect of over 50% in size; also: potency is read from the fitted curve at half-maximal effect
In short: as §4

[12] = qHTS RealTime-Glo MT Cell Viability Assay in HepG2 cells - 16 hour (AID 1224885); also: nearly all actives have a fitted effect of over 50% in size
In short: as §5

[13] = qHTS RealTime-Glo MT Cell Viability Assay in HEK293 cells - 24 hour (AID 1224886)
In short: as §2

[14] = qHTS RealTime-Glo MT Cell Viability Assay in HEK293 cells - 8 hour (AID 1224887); also: nearly all actives have a fitted effect of over 50% in size; also: potency is read from the fitted curve at half-maximal effect; as to activity change, negative = cytotoxicity: top concentration of the series differs between compounds
In short: as §3

[15] = A CellTox Green Cytotoxicity Assay to monitor cytotoxicity in HEK293 cells - 16 hour (AID 1224888); also: nearly all actives have a fitted effect of over 35% in size; also: potency is read from the fitted curve at half-maximal effect
In short: as §1

[16] = qHTS RealTime-Glo MT Cell Viability Assay in HepG2 cells - 0 hour (AID 1224889); also: nearly all actives have a fitted effect of over 50% in size
In short: as §5

[17] = A CellTox Green Cytotoxicity Assay to monitor cytotoxicity in HepG2 cells - 8 hour (AID 1224890); also: nearly all actives have a fitted effect of over 45% in size
In short: as §4

[18] = qHTS RealTime-Glo MT Cell Viability Assay in HepG2 cells - 8 hour (AID 1224873); also: nearly all actives have a fitted effect of over 55% in size
In short: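 Real-time viability: cells seeded at 600 per well together with NanoLuc and cell-permeant prosubstrate, compounds added after 5 h incubation. Luminescence tracked at 0, 8, 16, 24, 32 and 40 h of exposure.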

[19] = A CellTox Green Cytotoxicity Assay to monitor cytotoxicity in HepG2 cells - 24 hour (AID 1224878); also: nearly all actives have a fitted effect of over 45% in size; also: potency is read from the fitted curve at half-maximal effect
In short: as §4

[20] = A CellTox Green Cytotoxicity Assay to monitor cytotoxicity in HEK293 cells - 8 hour (AID 1224884); also: nearly all actives have a fitted effect of over 35% in size; also: potency is read from the fitted curve at half-maximal effect
In short: as §1
% is scaled to controls: 0 for no effect and ±100 for the full control effect.

CC1CCN(CCCC(=O)c2ccc(F)cc2)CC1
inactive: Potency [1] | Potency [2] | max response [3] -2.98% | Potency [4] | Potency [5] | Potency [6] | Potency [7] | outcome [8] | Potency [9] | Potency [10] | Potency [11] | outcome [12] | Potency [13] | Potency [14] | Potency [15] | Potency [16] | Potency [17]

C#CC(O)C(CC)CCCC (stereo not given)
inactive: Potency [1] | outcome [18] | max response [3] 11.7% | Potency [4] | Potency [5] | Potency [6] | Potency [19] | Potency [7] | outcome [8] | Potency [9] | Potency [10] | Potency [11] | outcome [12] | Potency [13] | Potency [14] | Potency [15] | Potency [16] | Potency [17]

O=C1CC2(CCCC2)CC(=O)N1
inactive: Potency [1] | Potency [2] | max response [3] 3.72% | Potency [4] | Potency [5] | Potency [6] | Potency [19] | Potency [7] | outcome [8] | Potency [9] | Potency [10] | Potency [20] | outcome [12] | Potency [14] | Potency [15] | Potency [16] | Potency [17]

CCCCCCCCC=O
inactive: Potency [1] | Potency [2] | max response [3] -0.417% | Potency [4] | Potency [6] | outcome [8] | Potency [9] | Potency [10] | Potency [20] | outcome [12] | Potency [13] | Potency [14] | Potency [16]

COc1cccc(OC)c1
inactive: Potency [1] | outcome [18] | max response [3] 0.816% | Potency [4] | Potency [5] | Potency [6] | Potency [19] | Potency [7] | outcome [8] | Potency [9] | Potency [10] | Potency [11] | Potency [20] | outcome [12] | Potency [13] | Potency [14] | Potency [16] | Potency [17]

COc1cccc(Br)c1
inactive: Potency [1] | Potency [2] | max response [3] -10% | Potency [4] | outcome [8] | Potency [9] | Potency [20] | outcome [12] | Potency [13] | Potency [15] | Potency [16]

c1cc(CN2CCCCC2)cc(OCCCNc2nc3ccccc3s2)c1
active: Potency [2] 9.52 µM | Potency [3] 9.52 µM | Potency [19] 26.8 µM | Potency [7] 23.9 µM | Potency [11] 23.9 µM | Potency [14] 9.52 µM
inactive: Potency [1] | Potency [4] | outcome [8] | Potency [9] | Potency [10] | Potency [20] | Potency [15] | Potency [16] | Potency [17]

CCO[Si](CCCN=C=O)(OCC)OCC
inactive: Potency [1] | outcome [18] | max response [3] 0.0382% | Potency [4] | Potency [5] | Potency [6] | Potency [19] | Potency [7] | outcome [8] | Potency [9] | Potency [10] | Potency [11] | Potency [20] | outcome [12] | Potency [14] | Potency [15] | Potency [16] | Potency [17]

CCCC(C)CO (stereo not given)
inactive: Potency [1] | Potency [2] | max response [3] 8.5% | Potency [4] | Potency [5] | Potency [6] | Potency [7] | outcome [8] | Potency [9] | Potency [10] | Potency [20] | outcome [12] | Potency [13] | Potency [14] | Potency [15] | Potency [16] | Potency [17]

O=S(=O)(c1cccc2cnccc12)N1CCCNCC1
inactive: Potency [1] | Potency [2] | max response [3] 8.06% | Potency [4] | Potency [5] | Potency [6] | outcome [8] | Potency [9] | Potency [10] | outcome [12] | Potency [13] | Potency [14] | Potency [15] | Potency [16] | Potency [17]

CCCOCC(C)OCC(C)O (stereo not given)
inactive: Potency [1] | outcome [18] | max response [3] 5.98% | Potency [4] | Potency [5] | Potency [6] | Potency [7] | outcome [8] | Potency [9] | Potency [10] | Potency [11] | Potency [20] | outcome [12] | Potency [14] | Potency [16] | Potency [17]

CC(C)(C)CC(C)(C)N
inactive: Potency [1] | max response [3] 11.1% | Potency [4] | Potency [5] | Potency [6] | Potency [19] | Potency [7] | outcome [8] | Potency [9] | Potency [10] | Potency [20] | outcome [12] | Potency [14] | Potency [15] | Potency [16] | Potency [17]

CCn1c(=O)c2c(nc(/C=C/c3ccc(OC)c(OC)c3)n2C)n(CC)c1=O
inactive: Potency [1] | outcome [18] | Potency [4] | Potency [5] | Potency [6] | Potency [19] | Potency [7] | outcome [8] | Potency [9] | Potency [10] | outcome [12] | Potency [15] | Potency [17]
active: Potency [3] 1.69 µM | Potency [14] 1.51 µM

CO[Si](CCCNCCC[Si](OC)(OC)OC)(OC)OC
inactive: Potency [1] | max response [3] 5.67% | Potency [4] | Potency [5] | Potency [6] | Potency [19] | Potency [7] | outcome [8] | Potency [9] | Potency [10] | Potency [11] | Potency [20] | outcome [12] | Potency [14] | Potency [15] | Potency [16] | Potency [17]

c1ccc(CCCc2ccccn2)cc1
inactive: Potency [2] | outcome [18] | max response [3] -0.97% | Potency [5] | Potency [6] | Potency [19] | Potency [7] | outcome [8] | Potency [10] | Potency [11] | Potency [20] | outcome [12] | Potency [13] | Potency [15] | Potency [16] | Potency [17]

C1CCCCCCCCCCC1
inactive: cytotoxicity increase [1] -40.6% [at 15.8 µM] | viability change, negative = cytotoxic [18] -9.68% [at 15.8 µM] | activity change [4] -35.9% [at 15.8 µM, active compounds read high] | cytotoxicity increase [5] -3.96% [at 15.8 µM] | activity change, negative = cytotoxic [6] 12% [at 15.8 µM] | cytotoxicity [19] -7.04% [at 15.8 µM] | cytotoxicity increase [7] -12.7% [at 15.8 µM] | cytotoxicity increase [9] -37.3% [at 15.8 µM] | cytotoxicity [10] -1.21% [at 15.8 µM] | cytotoxicity increase [20] -28.5% [at 15.8 µM] | activity change, negative = cytotoxic [12] -3.94% [at 15.8 µM] | activity change [15] -33.7% [at 15.8 µM, active compounds read high] | activity change, negative = cytotoxicity [16] -19.7% [at 15.8 µM] | cytotoxicity increase [17] -1.99% [at 15.8 µM]

CC1=CC(C)C(C=O)C(C)C1 (stereo not given)
inactive: Potency [1] | outcome [18] | max response [3] 4.71% | Potency [4] | Potency [5] | Potency [19] | Potency [7] | outcome [8] | Potency [9] | Potency [10] | Potency [11] | Potency [20] | outcome [12] | Potency [13] | Potency [14] | Potency [15] | Potency [16] | Potency [17]

CC(=O)OC(C)(C)C
inactive: Potency [1] | outcome [18] | max response [3] 8.31% | Potency [4] | Potency [5] | Potency [19] | Potency [7] | outcome [8] | Potency [9] | Potency [10] | Potency [20] | outcome [12] | Potency [13] | Potency [15] | Potency [16] | Potency [17]

NC(=O)c1ncn([C@@H]2O[C@H](CO)[C@@H](O)[C@H]2O)c1O
inactive: Potency [2] | outcome [18] | max response [3] 9.45% | Potency [6] | outcome [8] | outcome [12] | Potency [13] | Potency [14] | Potency [16]
active: Potency [4] 19 µM | Potency [20] 23.9 µM | Potency [15] 19 µM

c1ccc(SCCSc2ccccc2)cc1
inactive: Potency [1] | max response [3] 6.54% | Potency [4] | Potency [5] | Potency [6] | Potency [19] | Potency [7] | outcome [8] | Potency [9] | Potency [10] | Potency [11] | Potency [20] | outcome [12] | Potency [13] | Potency [14] | Potency [15] | Potency [16] | Potency [17]

Cc1onc(-c2ccccc2)c1-c1ccc(S(N)(=O)=O)cc1
inactive: Potency [1] | outcome [18] | Potency [4] | Potency [5] | Potency [6] | Potency [7] | outcome [8] | Potency [9] | Potency [10] | Potency [11] | outcome [12] | Potency [15] | Potency [16]

OCC(CO)(CO)COCC(CO)(CO)CO
inactive: Potency [1] | outcome [18] | max response [3] 9.54% | Potency [4] | Potency [5] | Potency [6] | Potency [7] | outcome [8] | Potency [9] | Potency [10] | Potency [11] | Potency [20] | outcome [12] | Potency [13] | Potency [15] | Potency [16] | Potency [17]

[O-][N+](=Nc1ccccc1)c1ccccc1
inactive: Potency [2] | outcome [18] | max response [3] -1.34% | Potency [5] | Potency [6] | Potency [19] | Potency [7] | outcome [8] | Potency [10] | Potency [11] | Potency [20] | outcome [12] | Potency [13] | Potency [15] | Potency [16]

CC(C)CCOC(=O)CC(C)C
inactive: Potency [2] | outcome [18] | max response [3] 14.4% | Potency [5] | Potency [6] | Potency [19] | Potency [7] | outcome [8] | Potency [10] | outcome [12] | Potency [13] | Potency [16] | Potency [17]
